# Measurements reported in paper PMC11006913.
# Substitutions are numbered along the chain they refer to.
# Legend:
# Assay in all cases: PBM; 200 nM protein, PBS
# Conditions in all cases: dsDNA, one strand shown
# [1] = target: HESX1 (Homo sapiens, UniProt Q9UBX0 95-180, R165K)
# [2] = target: HOXB9 (Homo sapiens, UniProt P17482 171-250, T197M)
# [3] = target: HOXA7 (Homo sapiens, UniProt P31268 116-202)
# [4] = target: ALX4 (Homo sapiens, UniProt Q9H161 200-286)
# [5] = target: PRRX1 (Homo sapiens, UniProt P54821 80-166, F113S)
# Chain of PRRX1 (Homo sapiens, UniProt P54821 80-166, F113S) (P54821 80-166 F113S): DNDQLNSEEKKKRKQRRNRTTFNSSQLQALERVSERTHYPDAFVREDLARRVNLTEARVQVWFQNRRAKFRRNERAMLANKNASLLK
# [6] = target: HOXB6 (Homo sapiens, UniProt P17509 132-218, K202E)
# Chain of HOXB6 (Homo sapiens, UniProt P17509 132-218, K202E) (P17509 132-218 K202E): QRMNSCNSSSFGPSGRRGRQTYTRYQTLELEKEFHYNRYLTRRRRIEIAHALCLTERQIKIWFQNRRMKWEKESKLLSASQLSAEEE
# [7] = target: ALX4 (Homo sapiens, UniProt Q9H161 200-286, Q225E)
# Chain of ALX4 (Homo sapiens, UniProt Q9H161 200-286, Q225E) (Q9H161 200-286 Q225E): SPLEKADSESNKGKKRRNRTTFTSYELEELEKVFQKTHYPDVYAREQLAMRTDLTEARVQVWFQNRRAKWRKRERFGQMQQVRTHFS
# [8] = target: HESX1 (Homo sapiens, UniProt Q9UBX0 95-180)
# Chain of HESX1 (Homo sapiens, UniProt Q9UBX0 95-180) (Q9UBX0 95-180): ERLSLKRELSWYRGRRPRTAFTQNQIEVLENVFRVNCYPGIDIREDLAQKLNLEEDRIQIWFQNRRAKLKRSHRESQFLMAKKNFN
# [9] = target: HOXA4 (Homo sapiens, UniProt Q00056 201-287, R217L)
# Chain of HOXA4 (Homo sapiens, UniProt Q00056 201-287, R217L) (Q00056 201-287 R217L): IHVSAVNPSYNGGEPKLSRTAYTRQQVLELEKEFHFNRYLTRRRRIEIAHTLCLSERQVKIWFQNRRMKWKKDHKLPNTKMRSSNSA
# [10] = target: MSX2 (Homo sapiens, UniProt P35548 130-214, R199I)
# Chain of MSX2 (Homo sapiens, UniProt P35548 130-214, R199I) (P35548 130-214 R199I): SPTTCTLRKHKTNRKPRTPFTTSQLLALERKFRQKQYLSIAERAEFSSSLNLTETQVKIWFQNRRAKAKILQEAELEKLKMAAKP
# [11] = target: ALX1 (Homo sapiens, UniProt Q15699 118-204, L144V)
# Chain of ALX1 (Homo sapiens, UniProt Q15699 118-204, L144V) (Q15699 118-204 L144V): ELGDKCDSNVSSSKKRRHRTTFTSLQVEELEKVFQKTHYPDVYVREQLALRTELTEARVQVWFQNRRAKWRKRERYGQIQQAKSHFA
# [12] = target: ALX3 (Homo sapiens, UniProt O95076 139-225, N203Q)
# Chain of ALX3 (Homo sapiens, UniProt O95076 139-225, N203Q) (O95076 139-225 N203Q): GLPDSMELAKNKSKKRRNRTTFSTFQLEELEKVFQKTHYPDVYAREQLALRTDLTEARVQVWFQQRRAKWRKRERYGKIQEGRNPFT
# [13] = target: ALX1 (Homo sapiens, UniProt Q15699 118-204, L144R)
# Chain of ALX1 (Homo sapiens, UniProt Q15699 118-204, L144R) (Q15699 118-204 L144R): as the sequence (Q15699 118-204 L144V) above, with V27R counted along it
# [14] = target: MSX2 (Homo sapiens, UniProt P35548 130-214)
# Chain of MSX2 (Homo sapiens, UniProt P35548 130-214) (P35548 130-214): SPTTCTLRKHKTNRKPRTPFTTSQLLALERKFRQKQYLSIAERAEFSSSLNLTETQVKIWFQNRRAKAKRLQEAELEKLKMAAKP
# [15] = target: ALX3 (Homo sapiens, UniProt O95076 139-225)
# Chain of ALX3 (Homo sapiens, UniProt O95076 139-225) (O95076 139-225): as the sequence (O95076 139-225 N203Q) above, with Q65N counted along it
# [16] = target: T1, PAX4 (Homo sapiens, UniProt O43316 9-242, F177Y)
# T1 sequence: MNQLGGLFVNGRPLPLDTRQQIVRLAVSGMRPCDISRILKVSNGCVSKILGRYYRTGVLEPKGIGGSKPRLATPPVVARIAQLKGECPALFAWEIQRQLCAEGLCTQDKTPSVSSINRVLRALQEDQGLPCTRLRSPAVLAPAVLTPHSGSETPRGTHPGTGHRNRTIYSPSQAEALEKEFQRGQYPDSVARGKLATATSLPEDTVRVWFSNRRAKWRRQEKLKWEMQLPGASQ
# [17] = target: PROP1 (Homo sapiens, UniProt O75360 56-141)
# Chain of PROP1 (Homo sapiens, UniProt O75360 56-141) (O75360 56-141): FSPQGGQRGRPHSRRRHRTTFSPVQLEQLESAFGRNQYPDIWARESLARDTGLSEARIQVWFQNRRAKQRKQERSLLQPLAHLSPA
# [18] = target: HESX1 (Homo sapiens, UniProt Q9UBX0 95-180, R109Q)
# Chain of HESX1 (Homo sapiens, UniProt Q9UBX0 95-180, R109Q) (Q9UBX0 95-180 R109Q): as the sequence (Q9UBX0 95-180) above, with R15Q counted along it
# [19] = target: PROP1 (Homo sapiens, UniProt O75360 56-141, R99H)
# Chain of PROP1 (Homo sapiens, UniProt O75360 56-141, R99H) (O75360 56-141 R99H): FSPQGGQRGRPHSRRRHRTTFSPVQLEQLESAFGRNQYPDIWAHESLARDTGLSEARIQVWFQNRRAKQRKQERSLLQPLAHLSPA
# [20] = target: ALX3 (Homo sapiens, UniProt O95076 139-225, L168Q)
# Chain of ALX3 (Homo sapiens, UniProt O95076 139-225, L168Q) (O95076 139-225 L168Q): as the sequence (O95076 139-225 N203Q) above, with L30Q, Q65N counted along it
# [21] = target: HESX1 (Homo sapiens, UniProt Q9UBX0 95-180, P111T)
# Chain of HESX1 (Homo sapiens, UniProt Q9UBX0 95-180, P111T) (Q9UBX0 95-180 P111T): as the sequence (Q9UBX0 95-180) above, with P17T counted along it
# [22] = target: HOXC9 (Homo sapiens, UniProt P31274 178-260, R222W)
# Chain of HOXC9 (Homo sapiens, UniProt P31274 178-260, R222W) (P31274 178-260 R222W): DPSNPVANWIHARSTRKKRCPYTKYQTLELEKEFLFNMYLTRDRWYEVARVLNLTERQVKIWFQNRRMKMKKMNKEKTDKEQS
# [23] = target: ALX3 (Homo sapiens, UniProt O95076 139-225, L168V)
# Chain of ALX3 (Homo sapiens, UniProt O95076 139-225, L168V) (O95076 139-225 L168V): as the sequence (O95076 139-225 N203Q) above, with L30V, Q65N counted along it
# [24] = target: PROP1 (Homo sapiens, UniProt O75360 56-141, F88S)
# Chain of PROP1 (Homo sapiens, UniProt O75360 56-141, F88S) (O75360 56-141 F88S): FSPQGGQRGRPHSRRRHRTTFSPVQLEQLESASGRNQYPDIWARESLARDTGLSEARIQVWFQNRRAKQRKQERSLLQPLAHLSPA
# [25] = target: MSX2 (Homo sapiens, UniProt P35548 130-214, F161Y)
# Chain of MSX2 (Homo sapiens, UniProt P35548 130-214, F161Y) (P35548 130-214 F161Y): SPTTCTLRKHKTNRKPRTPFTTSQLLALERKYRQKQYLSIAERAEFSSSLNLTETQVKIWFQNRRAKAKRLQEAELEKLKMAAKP
# [26] = target: HESX1 (Homo sapiens, UniProt Q9UBX0 95-180, F115L)
# Chain of HESX1 (Homo sapiens, UniProt Q9UBX0 95-180, F115L) (Q9UBX0 95-180 F115L): as the sequence (Q9UBX0 95-180) above, with F21L counted along it
# [27] = target: VAX1 (Homo sapiens, UniProt Q5SQQ9 86-172, T142I)
# Chain of VAX1 (Q5SQQ9 86-172 T142I): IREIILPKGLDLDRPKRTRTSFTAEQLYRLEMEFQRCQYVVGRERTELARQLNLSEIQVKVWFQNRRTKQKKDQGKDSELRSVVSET
# [28] = target: T2, PAX4 (Homo sapiens, UniProt O43316 9-242, R227W)
# T2 sequence: T1 sequence with Y169F, R219W
# [29] = target: HOXA7 (Homo sapiens, UniProt P31268 116-202, W177C)
# Chain of HOXA7 (Homo sapiens, UniProt P31268 116-202, W177C) (P31268 116-202 W177C): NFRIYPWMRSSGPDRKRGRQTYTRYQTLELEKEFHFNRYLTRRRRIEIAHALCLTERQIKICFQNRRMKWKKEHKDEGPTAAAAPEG
# [30] = target: ALX1 (Homo sapiens, UniProt Q15699 118-204)
# Chain of ALX1 (Homo sapiens, UniProt Q15699 118-204) (Q15699 118-204): as the sequence (Q15699 118-204 L144V) above, with V27L counted along it
# [31] = target: HOXA4 (Homo sapiens, UniProt Q00056 201-287, W262F)
# Chain of HOXA4 (Homo sapiens, UniProt Q00056 201-287, W262F) (Q00056 201-287 W262F): as the sequence (Q00056 201-287 R217L) above, with L17R, W62F counted along it
# [32] = target: ALX3 (Homo sapiens, UniProt O95076 139-225, N203S)
# Chain of ALX3 (Homo sapiens, UniProt O95076 139-225, N203S) (O95076 139-225 N203S): as the sequence (O95076 139-225 N203Q) above, with Q65S counted along it
# [33] = target: PRRX1 (Homo sapiens, UniProt P54821 80-166)
# Chain of PRRX1 (Homo sapiens, UniProt P54821 80-166) (P54821 80-166): as the sequence (P54821 80-166 F113S) above, with S34F counted along it
# [34] = target: HOXB6 (Homo sapiens, UniProt P17509 132-218)
# Chain of HOXB6 (Homo sapiens, UniProt P17509 132-218) (P17509 132-218): as the sequence (P17509 132-218 K202E) above, with E71K counted along it
# [35] = target: HOXC9 (Homo sapiens, UniProt P31274 178-260, K195R)
# Chain of HOXC9 (Homo sapiens, UniProt P31274 178-260, K195R) (P31274 178-260 K195R): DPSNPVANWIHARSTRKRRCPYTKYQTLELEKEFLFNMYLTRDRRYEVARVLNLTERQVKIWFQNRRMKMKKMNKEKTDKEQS
# [36] = target: HOXA2 (Homo sapiens, UniProt O43364 129-215, R185T)
# Chain of HOXA2 (Homo sapiens, UniProt O43364 129-215, R185T) (O43364 129-215 R185T): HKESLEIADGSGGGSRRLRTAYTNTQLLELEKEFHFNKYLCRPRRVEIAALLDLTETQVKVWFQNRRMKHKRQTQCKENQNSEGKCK
# [37] = target: HOXB9 (Homo sapiens, UniProt P17482 171-250)
# Chain of HOXB9 (Homo sapiens, UniProt P17482 171-250) (P17482 171-250): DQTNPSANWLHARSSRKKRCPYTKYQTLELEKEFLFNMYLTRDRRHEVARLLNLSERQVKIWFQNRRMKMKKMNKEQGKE
# [38] = target: HOXA2 (Homo sapiens, UniProt O43364 129-215, R185K)
# Chain of HOXA2 (Homo sapiens, UniProt O43364 129-215, R185K) (O43364 129-215 R185K): as the sequence (O43364 129-215 R185T) above, with T57K counted along it
# [39] = target: HOXB9 (Homo sapiens, UniProt P17482 171-250, R186Q)
# Chain of HOXB9 (Homo sapiens, UniProt P17482 171-250, R186Q) (P17482 171-250 R186Q): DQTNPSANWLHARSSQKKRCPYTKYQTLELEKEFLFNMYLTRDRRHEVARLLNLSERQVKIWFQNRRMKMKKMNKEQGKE
# [40] = target: HOXA2 (Homo sapiens, UniProt O43364 129-215, Y150S)
# Chain of HOXA2 (Homo sapiens, UniProt O43364 129-215, Y150S) (O43364 129-215 Y150S): as the sequence (O43364 129-215 R185T) above, with Y22S, T57R counted along it
# [41] = target: HOXA2 (Homo sapiens, UniProt O43364 129-215)
# Chain of HOXA2 (Homo sapiens, UniProt O43364 129-215) (O43364 129-215): as the sequence (O43364 129-215 R185T) above, with T57R counted along it
# Chain of HESX1 (Homo sapiens, UniProt Q9UBX0 95-180, R165K) (Q9UBX0 95-180 R165K): as the sequence (Q9UBX0 95-180) above, with R71K counted along it
# Chain of HOXA7 (Homo sapiens, UniProt P31268 116-202) (P31268 116-202): as the sequence (P31268 116-202 W177C) above, with C62W counted along it
# Chain of HOXB9 (Homo sapiens, UniProt P17482 171-250, T197M) (P17482 171-250 T197M): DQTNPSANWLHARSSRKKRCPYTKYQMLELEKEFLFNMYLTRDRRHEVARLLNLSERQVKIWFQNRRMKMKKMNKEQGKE
# Chain of ALX4 (Homo sapiens, UniProt Q9H161 200-286) (Q9H161 200-286): as the sequence (Q9H161 200-286 Q225E) above, with E26Q counted along it
sequence,measurement,setting,value
AATTATTA,binding signal,[1],"11.5 upbm affinity estimate (log intensity, higher = more binding, comparable within an allelic series)"
same,binding signal,[2],"10.1 upbm affinity estimate (log intensity, higher = more binding, comparable within an allelic series)"
same,binding signal,[3],"11.3 upbm affinity estimate (log intensity, higher = more binding, comparable within an allelic series)"
same,binding signal,[4],"13.5 upbm affinity estimate (log intensity, higher = more binding, comparable within an allelic series)"
same,binding signal,[5],"11.3 upbm affinity estimate (log intensity, higher = more binding, comparable within an allelic series)"
same,binding signal,[6],"10.1 upbm affinity estimate (log intensity, higher = more binding, comparable within an allelic series)"
same,binding signal,[7],"12.8 upbm affinity estimate (log intensity, higher = more binding, comparable within an allelic series)"
same,binding signal,[8],"11.7 upbm affinity estimate (log intensity, higher = more binding, comparable within an allelic series)"
same,binding signal,[9],"12 upbm affinity estimate (log intensity, higher = more binding, comparable within an allelic series)"
same,binding signal,[10],"12.3 upbm affinity estimate (log intensity, higher = more binding, comparable within an allelic series)"
same,binding signal,[11],"11.4 upbm affinity estimate (log intensity, higher = more binding, comparable within an allelic series)"
same,binding signal,[12],"8.58 upbm affinity estimate (log intensity, higher = more binding, comparable within an allelic series)"
same,binding signal,[13],"11.2 upbm affinity estimate (log intensity, higher = more binding, comparable within an allelic series)"
same,binding signal,[14],"13.4 upbm affinity estimate (log intensity, higher = more binding, comparable within an allelic series)"
same,binding signal,[15],"12.3 upbm affinity estimate (log intensity, higher = more binding, comparable within an allelic series)"
same,binding signal,[16],"10.9 upbm affinity estimate (log intensity, higher = more binding, comparable within an allelic series)"
same,binding signal,[17],"11 upbm affinity estimate (log intensity, higher = more binding, comparable within an allelic series)"
same,binding signal,[18],"8.87 upbm affinity estimate (log intensity, higher = more binding, comparable within an allelic series)"
same,binding signal,[19],"10.8 upbm affinity estimate (log intensity, higher = more binding, comparable within an allelic series)"
same,binding signal,[20],"10.4 upbm affinity estimate (log intensity, higher = more binding, comparable within an allelic series)"
same,binding signal,[21],"10.3 upbm affinity estimate (log intensity, higher = more binding, comparable within an allelic series)"
same,binding signal,[22],"11.1 upbm affinity estimate (log intensity, higher = more binding, comparable within an allelic series)"
same,binding signal,[23],"9.98 upbm affinity estimate (log intensity, higher = more binding, comparable within an allelic series)"
same,binding signal,[24],"7.79 upbm affinity estimate (log intensity, higher = more binding, comparable within an allelic series)"
same,binding signal,[25],"13.1 upbm affinity estimate (log intensity, higher = more binding, comparable within an allelic series)"
same,binding signal,[26],"8 upbm affinity estimate (log intensity, higher = more binding, comparable within an allelic series)"
same,binding signal,[27],"12.3 upbm affinity estimate (log intensity, higher = more binding, comparable within an allelic series)"
same,binding signal,[28],"11 upbm affinity estimate (log intensity, higher = more binding, comparable within an allelic series)"
same,binding signal,[29],"8.91 upbm affinity estimate (log intensity, higher = more binding, comparable within an allelic series)"
same,binding signal,[30],"12 upbm affinity estimate (log intensity, higher = more binding, comparable within an allelic series)"
same,binding signal,[31],"11.5 upbm affinity estimate (log intensity, higher = more binding, comparable within an allelic series)"
same,binding signal,[32],"8.68 upbm affinity estimate (log intensity, higher = more binding, comparable within an allelic series)"
same,binding signal,[33],"13.4 upbm affinity estimate (log intensity, higher = more binding, comparable within an allelic series)"
same,binding signal,[34],"11.8 upbm affinity estimate (log intensity, higher = more binding, comparable within an allelic series)"
ATAATTGC,binding signal,[1],"12.2 upbm affinity estimate (log intensity, higher = more binding, comparable within an allelic series)"
same,binding signal,[2],"10.2 upbm affinity estimate (log intensity, higher = more binding, comparable within an allelic series)"
same,binding signal,[35],"12.6 upbm affinity estimate (log intensity, higher = more binding, comparable within an allelic series)"
same,binding signal,[3],"11.5 upbm affinity estimate (log intensity, higher = more binding, comparable within an allelic series)"
same,binding signal,[4],"13.6 upbm affinity estimate (log intensity, higher = more binding, comparable within an allelic series)"
same,binding signal,[5],"11.1 upbm affinity estimate (log intensity, higher = more binding, comparable within an allelic series)"
same,binding signal,[6],"9.97 upbm affinity estimate (log intensity, higher = more binding, comparable within an allelic series)"
same,binding signal,[7],"12.7 upbm affinity estimate (log intensity, higher = more binding, comparable within an allelic series)"
same,binding signal,[8],"12.4 upbm affinity estimate (log intensity, higher = more binding, comparable within an allelic series)"
same,binding signal,[36],"12.4 upbm affinity estimate (log intensity, higher = more binding, comparable within an allelic series)"
same,binding signal,[37],"11.7 upbm affinity estimate (log intensity, higher = more binding, comparable within an allelic series)"
same,binding signal,[10],"12.9 upbm affinity estimate (log intensity, higher = more binding, comparable within an allelic series)"
same,binding signal,[11],"11.4 upbm affinity estimate (log intensity, higher = more binding, comparable within an allelic series)"
same,binding signal,[38],"13.2 upbm affinity estimate (log intensity, higher = more binding, comparable within an allelic series)"
same,binding signal,[13],"11.1 upbm affinity estimate (log intensity, higher = more binding, comparable within an allelic series)"
same,binding signal,[14],"14 upbm affinity estimate (log intensity, higher = more binding, comparable within an allelic series)"
same,binding signal,[17],"11.1 upbm affinity estimate (log intensity, higher = more binding, comparable within an allelic series)"
same,binding signal,[18],"8.36 upbm affinity estimate (log intensity, higher = more binding, comparable within an allelic series)"
same,binding signal,[19],"10.9 upbm affinity estimate (log intensity, higher = more binding, comparable within an allelic series)"
same,binding signal,[20],"10.3 upbm affinity estimate (log intensity, higher = more binding, comparable within an allelic series)"
same,binding signal,[21],"10.6 upbm affinity estimate (log intensity, higher = more binding, comparable within an allelic series)"
same,binding signal,[39],"11.5 upbm affinity estimate (log intensity, higher = more binding, comparable within an allelic series)"
same,binding signal,[24],"7.6 upbm affinity estimate (log intensity, higher = more binding, comparable within an allelic series)"
same,binding signal,[25],"13.6 upbm affinity estimate (log intensity, higher = more binding, comparable within an allelic series)"
same,binding signal,[26],"7.74 upbm affinity estimate (log intensity, higher = more binding, comparable within an allelic series)"
same,binding signal,[40],"10.8 upbm affinity estimate (log intensity, higher = more binding, comparable within an allelic series)"
same,binding signal,[29],"8.84 upbm affinity estimate (log intensity, higher = more binding, comparable within an allelic series)"
same,binding signal,[33],"13.2 upbm affinity estimate (log intensity, higher = more binding, comparable within an allelic series)"
same,binding signal,[41],"12.2 upbm affinity estimate (log intensity, higher = more binding, comparable within an allelic series)"
same,binding signal,[34],"12 upbm affinity estimate (log intensity, higher = more binding, comparable within an allelic series)"
GAACCCCC,binding signal,[1],"6.29 upbm affinity estimate (log intensity, higher = more binding, comparable within an allelic series)"
same,binding signal,[8],"6.26 upbm affinity estimate (log intensity, higher = more binding, comparable within an allelic series)"
same,binding signal,[36],"7.12 upbm affinity estimate (log intensity, higher = more binding, comparable within an allelic series)"
same,binding signal,[10],"9.43 upbm affinity estimate (log intensity, higher = more binding, comparable within an allelic series)"
same,binding signal,[38],"10 upbm affinity estimate (log intensity, higher = more binding, comparable within an allelic series)"
same,binding signal,[14],"9.41 upbm affinity estimate (log intensity, higher = more binding, comparable within an allelic series)"
same,binding signal,[18],"6.37 upbm affinity estimate (log intensity, higher = more binding, comparable within an allelic series)"
same,binding signal,[21],"6.38 upbm affinity estimate (log intensity, higher = more binding, comparable within an allelic series)"
same,binding signal,[25],"9.53 upbm affinity estimate (log intensity, higher = more binding, comparable within an allelic series)"
same,binding signal,[26],"6.35 upbm affinity estimate (log intensity, higher = more binding, comparable within an allelic series)"
same,binding signal,[40],"10.3 upbm affinity estimate (log intensity, higher = more binding, comparable within an allelic series)"
same,binding signal,[41],"7.05 upbm affinity estimate (log intensity, higher = more binding, comparable within an allelic series)"
AATTGAGT,binding signal,[1],"9.4 upbm affinity estimate (log intensity, higher = more binding, comparable within an allelic series)"
same,binding signal,[8],"9.59 upbm affinity estimate (log intensity, higher = more binding, comparable within an allelic series)"
